Data taken from PubChem BioAssay (NCI).
About 83,000 compounds went through this panel and 20% of them were active in at least one assay; those are over-represented in the sample as a whole.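 Method: cells in 96-well plates; compound added at one concentration; 48 h incubation; percent growth measured; values under 10 scored active.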 Unmarked numbers belong to inactive results. Active and inactive are the calls of the source.

These compounds were tested on MDA-MB-468 breast (assay: NCI-60 one-dose screen, 48 h (100 = growth as untreated, 0 = no growth, -100 = all killed)). Conditions: 10 µM unless noted.
`Cc1cc(N2CCOCC2)nc(N(CCCNc2ccnc3cc(Cl)ccc23)Cc2ccc3c(c2)OCO3)n1` was tested, and the growth was -63.6% (active). Work on `CC(=O)[C@@H]1CC[C@]2(CO)CC[C@]3(C)[C@H](CC[C@@H]4[C@@]5(C)CCCNC(C)(C)[C@@H]5CC[C@]43C)[C@@H]12` yielded a growth of 106%. With `N#C/C(=C\N1C(=O)/C(=C/c2cccc([N+](=O)[O-])c2)SC1=S)c1nc2ccccc2s1` the growth was 81.7%. For `Cn1ccc2c(c1=O)C(=O)c1nccc3c1c-2nc1ccccc13`, the growth was -84.6% (active). `ClCc1cccc(CSc2ncnc3c2ncn3Cc2cccc(CCl)c2)c1` was tested, and the growth was -89.3% (active). `CCOC(=O)c1cnc(SCC)nc1SC#N` showed a growth of 124%. In the case of `C=C1C(=O)O[C@H]2[C@H]1CC/C(COC(=O)c1cc3cc(OC)ccc3[nH]1)=C\CC[C@@]1(C)O[C@@H]21`, the growth is reported as -76.3% (active). Work on `C#C[C@]1(O)CC[C@H]2[C@@H]3CC=C4c5sc(N(C)c6ccccc6)nc5CC[C@]4(C)[C@H]3CC[C@@]21C` yielded a growth of 76.2%. Compound `COC(=O)Cc1nc(C#N)c(N(C)C)o1` has a growth of 97.8%. For `Cc1cccc(NC(=O)CSc2nc3ccccc3[nH]2)c1`, the growth was 104%. In the case of `CCc1cc(OC(=O)N2CCC(N3CCCCC3)CC2)ccc1Nc1cc(-c2ccc(-n3cccn3)cc2)[nH]n1`, the growth is reported as 84.4%. `CCOC(=O)C1=C(N)Oc2c(sc3c(C)cccc23)C1c1ccc(Cl)cc1` (stereo not given) was tested, and the growth was -2.2% (active). For `NC(=S)N/N=C/c1ccc(OC(=O)COc2cc(Cl)c(Cl)cc2Cl)cn1`, the growth was -0.374% (active). Compound `CC1CC=CCC1C1OCC(C)(C)CO1` (stereo not given) has a growth of 105%. With `[O-][N+](=Nc1cccc(Cl)c1)c1cccc(Cl)c1` the growth was -25% (active). `COc1ccc(Cn2c(NCCCN(C)C)nc(=O)n(Cc3ccc(F)cc3)c2=O)cc1` showed a growth of 85.8%. For `O=C1Nc2c(ccc(Cl)c2Cl)/C1=C/c1ccccn1`, the growth was 50.6%. `CCCCC1COc2cccc3c(SCC(=O)N(C)c4cccc(Cl)c4)cc[n+]1c23` (stereo not given) was tested, and the growth was 104%. `COc1cc(-c2cc(C(=O)N3CCN(C(=O)c4ccccc4NCc4ccco4)CC3)nc3cc(-c4ccccc4)nn23)cc(OC)c1OC` was tested, and the growth was 0.207% (active). `C#CC(C(C)C)N(CCO)CCCC` (stereo not given) showed a growth of 103%. For `O=C(NCc1ccc(Cn2c(=O)sn(-c3ccc(Cl)cc3)c2=O)cc1)OCc1ccc2c(Cl)cc(Cl)c(O)c2n1`, the growth was 45.4%. For `C#CC#CC#CC#CC#CC#CC#CC#CC[C@@H]1OC[C@@H](COC(=O)O[C@@H](C(=O)O[C@H]2C[C@@]3(O)[C@@H](OC(=O)c4ccccc4)[C@@H]4[C@]5(OC(C)=O)CO[C@@H]5C[C@H](O)[C@@]4(C)C(=O)[C@H](OC(C)=O)C(=C2C)C3(C)C)[C@@H](NC(=O)c2ccccc2)c2ccccc2)O1`, the growth was -4.7% (active). `CCN(CC)Cc1cc(C=C2C(=O)NC(=S)NC2=O)cc(OC)c1O` showed a growth of 108%. `CCCCCCNCc1cc(C(C)(C)C)cc(CNCCCCCC)c1O` was tested, and the growth was -89.8% (active). In the case of `O=C(O)C1CCCN1C(=O)OCc1ccccc1` (stereo not given), the growth is reported as 115%. `CCCCNC(=O)CC1=C(C)/C(=C/c2[nH]c(-c3ccc[nH]3)cc2OC)N=C1C` showed a growth of 37.9%. For `Nc1ccc(CC(=O)O)c(N)c1`, the growth was 88.5%. `COc1cc2ncnc(-n3ncc4cc(NC(=O)Nc5ccc(Cl)c(C)c5)ccc43)c2cc1OC` showed a growth of 93.6%. `C=C(C)[C@@H]1CC[C@]2(COCCC#N)CC[C@]3(C)[C@H](CC[C@@H]4[C@@](C)(CCCNCCC#N)[C@H](C(=C)C)CC[C@]43C)[C@@H]12` was tested, and the growth was 16.3% [100 µM]. `CC(C)[C@@]12C[C@@H](OC(=O)[C@H]3CO3)[C@@](C)(O1)[C@@H]1CC[C@@H](C)[C@H]1[C@@H]2OC(=O)/C=C/c1ccccc1` showed a growth of 85.8%. `Cc1cc(CC(=O)NCCO)n(CCO)c(=O)c1` showed a growth of 113%. In the case of `CN1CCN(c2ccc3nc4c(nc3c2C(F)(F)F)C(=O)c2ncccc2C4=O)CC1`, the growth is reported as -62.4% (active). With `CC(C)NC1CCC(Nc2ccnc3cc(Cl)ccc23)CC1` (stereo not given) the growth was 62.3%. For `CCC(c1ccc(OC)cc1)C(CC)c1ccc(O)c(CN2CCCC2)c1` (stereo not given), the growth was -45% (active). `CCOC(=O)c1c(NC(=O)c2ccccc2C(F)(F)F)sc2c1CCC(=O)C2` gave a growth of 58.6%. With `COc1cc(-c2nn(-c3cccc(NC(=O)c4cccc(C(F)(F)F)c4)c3)cc2-c2ccncc2)ccc1Cl` the growth was -19.4% (active). `COc1cc(O)c2c(c1)/C=C/C[C@H](O)[C@H](O)C(=O)/C=C\C[C@H](C)OC2=O` was tested, and the growth was -24.3% (active). For `Cn1cc(-c2nn3c(=O)cc(-c4ccccc4)nc3s2)c2cc(F)ccc21`, the growth was 38.9%. `COc1ccc(C2N(c3cc(OC)c(OC)c(OC)c3)C(=O)C2(F)F)cc1F` (stereo not given) was tested, and the growth was 44.5%. In the case of `Cc1ccc(S(=O)(=O)Oc2ccc(Br)cc2Br)cc1`, the growth is reported as 23.7%.
